High-throughput results as filed in PubChem BioAssay.
BAZ2B block: blocks human BAZ2B; Q9UIF8; hit rate 4.4% among 360,000; Potency, µM (titrated, usually from 114 µM), for inactives: at the top dose activity change, negative = inhibition, hits mostly inhibitors; AlphaScreen BAZ2B-H3K14Ac peptide displacement; also: % is scaled to controls: 0 for no effect and ±100 for the full control effect; nearly all actives have a fitted effect of over 60% in size
Target sequence (Q9UIF8 whole entry, looked up): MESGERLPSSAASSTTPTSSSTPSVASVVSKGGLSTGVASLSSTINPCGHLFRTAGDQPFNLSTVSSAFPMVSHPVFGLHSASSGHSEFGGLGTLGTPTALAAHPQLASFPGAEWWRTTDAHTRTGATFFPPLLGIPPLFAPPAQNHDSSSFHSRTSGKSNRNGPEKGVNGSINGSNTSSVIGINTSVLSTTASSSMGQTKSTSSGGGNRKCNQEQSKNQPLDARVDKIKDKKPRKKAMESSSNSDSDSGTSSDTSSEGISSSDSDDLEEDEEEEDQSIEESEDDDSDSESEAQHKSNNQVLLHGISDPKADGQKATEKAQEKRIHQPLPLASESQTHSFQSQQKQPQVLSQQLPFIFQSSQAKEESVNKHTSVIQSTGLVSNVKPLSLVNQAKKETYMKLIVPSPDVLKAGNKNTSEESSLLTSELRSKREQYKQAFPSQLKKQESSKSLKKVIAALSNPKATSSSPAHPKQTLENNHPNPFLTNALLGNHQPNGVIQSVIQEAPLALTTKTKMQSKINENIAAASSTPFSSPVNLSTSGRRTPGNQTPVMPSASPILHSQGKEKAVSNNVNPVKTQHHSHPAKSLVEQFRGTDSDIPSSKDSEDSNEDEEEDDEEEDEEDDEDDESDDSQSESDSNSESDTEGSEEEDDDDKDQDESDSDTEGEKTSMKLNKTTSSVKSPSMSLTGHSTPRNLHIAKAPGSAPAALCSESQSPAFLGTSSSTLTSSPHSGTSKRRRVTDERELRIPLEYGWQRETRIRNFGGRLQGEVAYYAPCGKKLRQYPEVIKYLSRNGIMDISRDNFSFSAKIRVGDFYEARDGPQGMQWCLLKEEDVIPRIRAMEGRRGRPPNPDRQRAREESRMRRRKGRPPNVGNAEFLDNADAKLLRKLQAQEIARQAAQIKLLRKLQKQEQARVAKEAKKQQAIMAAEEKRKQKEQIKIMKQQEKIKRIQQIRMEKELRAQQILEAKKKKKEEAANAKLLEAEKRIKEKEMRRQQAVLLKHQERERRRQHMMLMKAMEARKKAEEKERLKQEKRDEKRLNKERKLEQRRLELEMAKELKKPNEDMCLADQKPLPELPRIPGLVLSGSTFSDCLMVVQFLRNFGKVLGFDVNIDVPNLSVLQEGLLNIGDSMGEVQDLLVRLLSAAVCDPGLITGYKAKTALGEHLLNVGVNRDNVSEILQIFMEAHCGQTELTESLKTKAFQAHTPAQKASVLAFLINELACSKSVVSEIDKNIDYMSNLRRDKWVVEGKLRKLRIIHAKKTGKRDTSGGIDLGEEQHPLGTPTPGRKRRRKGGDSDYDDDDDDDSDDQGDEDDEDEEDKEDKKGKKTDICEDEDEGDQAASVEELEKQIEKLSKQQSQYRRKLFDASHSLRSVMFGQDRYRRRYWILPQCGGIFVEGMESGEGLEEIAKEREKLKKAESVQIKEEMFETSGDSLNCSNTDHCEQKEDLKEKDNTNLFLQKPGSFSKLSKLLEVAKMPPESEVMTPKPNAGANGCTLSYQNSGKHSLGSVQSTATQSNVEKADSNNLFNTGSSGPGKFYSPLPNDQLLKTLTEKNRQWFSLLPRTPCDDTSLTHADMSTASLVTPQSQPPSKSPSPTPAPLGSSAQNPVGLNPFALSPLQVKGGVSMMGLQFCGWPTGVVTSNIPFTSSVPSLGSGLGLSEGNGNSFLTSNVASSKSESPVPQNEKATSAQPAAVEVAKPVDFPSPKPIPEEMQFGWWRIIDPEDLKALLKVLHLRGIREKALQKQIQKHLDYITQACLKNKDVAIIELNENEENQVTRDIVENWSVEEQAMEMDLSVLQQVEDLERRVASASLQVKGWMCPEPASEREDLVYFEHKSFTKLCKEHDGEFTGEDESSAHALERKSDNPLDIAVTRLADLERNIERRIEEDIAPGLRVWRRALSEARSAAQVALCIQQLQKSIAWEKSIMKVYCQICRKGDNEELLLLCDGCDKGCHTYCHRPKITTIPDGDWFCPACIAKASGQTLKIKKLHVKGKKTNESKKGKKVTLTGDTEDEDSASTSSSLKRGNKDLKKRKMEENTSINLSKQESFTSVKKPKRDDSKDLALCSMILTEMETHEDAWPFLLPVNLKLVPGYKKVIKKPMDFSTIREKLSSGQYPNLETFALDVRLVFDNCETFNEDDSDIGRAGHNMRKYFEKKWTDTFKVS
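BAZ2B (50 nM) with biotin-H3(5-23)K14Ac peptide (50 nM) in PBS pH 7.4, 0.01% Tween-20, preformed 30 min, then compound 30 min at room temperature; top concentration 110uM. AlphaScreen streptavidin donor/nickel chelate acceptor beads (10 ug/mL final), 20 min dark, signal read.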
JMJD2A Tudor inh: JMJD2A Tudor domain (human) inhibition. AlphaScreen JMJD2A-Tudor / H3K4me3 peptide binding. hit rate 4.4% among 390,000. O75164. AID 504339. Potency, µM (highest dose often 114 µM), for inactives: at the highest dose activity change, negative = inhibition, actives largely listed as inhibitors; also: % is scaled to controls: 0 for no effect and ±100 for the full control effect; nearly all actives have a fitted effect of over 50% in size
G9a inh: blocks human histone lysine methyltransferase G9a; AID 504332; Q96KQ7; G9a H3K9 monomethylation, AlphaScreen, 2 h; hit rate 8.8% among 350,000; Potency, µM (highest dose often 102 µM), for the others: top-dose activity, negative = inhibition, usual class: inhibitors; also: % is scaled to controls: 0 for no effect and ±100 for the full control effect; nearly all actives have a fitted effect of over 75% in size
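Signal arises when biotinylated H3K9 peptide, once monomethylated, bridges streptavidin donor and antibody-captured acceptor beads. Enzyme at 20 nM was preincubated 15 min with test compounds; peptide 500 nM and SAM 20 uM then reacted for 2 h.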
L3MBTL1 inh: inhibitors of human L3MBTL1. hit rate 0.66% among 230,000. Potency, µM (doses to about 57.1 µM), for the others: top-dose activity, negative = inhibition, usual class: inhibitors. AlphaScreen L3MBTL1–H3K9me1 peptide binding. Q9Y468; also: % is scaled to controls: 0 for no effect and ±100 for the full control effect; nearly all actives have a fitted effect of over 60% in size
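AlphaScreen assay: L3MBTL1 (50 nM final) was preincubated 30 min at room temperature with biotinylated H3(1-15)K9me1 peptide (75 nM final), then 30 min with library compounds; streptavidin donor and nickel chelate acceptor beads (10 ug/mL final) added, 30 min dark.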
HP1b chromo inh: HP1-beta chromodomain-methylated histone interaction inhibition | Potency, µM (highest dose often 114 µM), without a hit: at the top dose activity change, negative = inhibition, hits mostly inhibitors | AID 540317 | P83916 | AlphaScreen HP1-beta / biotin-H3K9me3 peptide binding | hit rate 0.56% among 390,000; also: nearly all actives have a fitted effect of over 70% in size
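AlphaScreen: HP1-beta (50 nM) preformed 30 min with biotin-H3(1-18)K9me3 peptide (50 nM) in PBS pH 7.4, 0.01% Tween-20. Compound added for 30 min at RT, then streptavidin donor/nickel chelate acceptor beads (10 ug/mL) for 30 min.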
Active calls of the source: *; ? = inconclusive; . = no result given; [ ] = dose if it differs, or a comment. The list is not random: actives were taken first. Their share in the collection is about 11%. Calls follow the shape of the dose curve; as a rule, active = well fitted inhibition curve with a large enough effect; inconclusive = small, poorly fitted or top-dose-only effect; inactive = no such curve, though single readings can be large or run the other way. Potency is read from the fitted curve at half-maximal effect.

SMILES	BAZ2B block	JMJD2A Tudor inh	G9a inh	L3MBTL1 inh	HP1b chromo inh
CC1(C)C(=O)N(c2ccccc2Cl)C(=O)c2ccccc21	7%	2%	79µM*	.	38%
Cc1ccccc1/C=N/Nc1nc2ccccc2c(=O)n1O	-14%	-4%	14µM*	.	-14%
Nc1c(-c2nc(-c3ccncc3)no2)nnn1CC(=O)Nc1ccccc1	-38%	-29%	-22%[59 µM]	.	191%
CC(=O)CSc1ncnc2sc3c(c12)CCC(C)C3 (stereo not given)	6%	23%	40µM*	10%	51%
COc1ccc(Cl)cc1NC(=S)N(Cc1ccccc1C)CC1CCC(C(=O)O)CC1 (stereo not given)	6%	-14%	28µM*	.	8%
CC(C)(C)c1ccc(C2C(C(=O)c3ccco3)=C(O)C(=O)N2CC2CCCO2)cc1 (stereo not given)	-9%	-18%	-11%[59 µM]	.	14%
COc1ccccc1NC(=O)CSc1nnc(N)s1	1%	0%	?	.	36%
Cc1ccc(C(=O)c2cn(Cc3cccc(C)c3)c3nc(C)ccc3c2=O)cc1	-17%	-12%	-27%[59 µM]	.	28%
COc1cc(C#Cc2c(-c3cncn3C)n(C)c3ccc(-c4ccc(OC)nc4)cc23)cc(OC)c1	40µM*	14µM*	-2%[0.501 µM]	?	-11%
O=C1/C(=C\c2cccc(O)c2)SC(=S)N1Cc1ccccc1	40µM*	45µM*	-11%[0.501 µM]	0%[2.29 µM]	-26%
COc1cc2c(cc1OC)CN(CC(=O)Nc1cccc(C)c1)CC2	-5%	11%[57.1 µM]	6%[59 µM]	1%	25%
Cc1ccc(CN2CCN(C3CCN(C(=O)c4ccc(C)cc4)CC3)C(=O)C2=O)cc1	0%	-15%	0%[59 µM]	.	10%
NN=C1c2cc(S(=O)(=O)NCCO)ccc2-c2ccc(S(=O)(=O)NCCO)cc21	.	-11%	.	.	36%
Nc1[nH]n(-c2ccccc2)c(=O)c1N=Nc1ccc2c(c1)OCCO2	10µM*	20µM*	10µM*	?	45µM*
CC12CCC(=O)N1C(C(=O)Nc1nc3c(F)cc(F)cc3s1)CS2 (stereo not given)	-1%	-21%	45µM*	.	27%
Nn1c(SCC(=O)NCCC2=CCCCC2)nnc1-c1cccnc1	4%	-25%	45µM*	-2%	19%
COc1ccc(/C=N/N2CCN(C)CC2)cc1O	15%	-14%	32µM*	-6%	-6%
CC(/C=N/NC(=O)c1ccncc1)=C\c1ccc(C(C)C)cc1	-24%	-12%	-14%	?	33%
O=C(/C=C/c1ccc(OC(F)F)cc1)OCC(=O)N1CCc2ccccc21	7%	-14%	45µM*	-13%	17%
CCSC1=N/C(=C\c2ccc(C)s2)C(=O)S1	-30%	-5%	?	-3%	25%
C=CCNC(=O)c1sc(=S)n(-c2ccc(C(=O)OCC)cc2)c1N	?	?	3.2µM*	-20%[11.4 µM]	?
COc1ccccc1NC(=O)/C=C\c1ccco1	?	-31%	40µM*	.	-1%
CN(C)c1ccc(C=c2c3cc(O)ccc3n3c2cc(-c2ccccc2)[n+]3C)cc1	.	25µM*	.	.	50µM*
O=C(CSc1nnc(-c2cccnc2)n1C1CCCCC1)NC1CCCCC1	10%	-4%	-8%	17%	17%
CCCCC[C@H](O)/C=C/[C@@H]1[C@@H](C/C=C\CCCC(=O)O)[C@@H](O)C[C@@H]1O	.	.	31%[59 µM]	.	.
CCCCN(C)CCCNC(=O)Cn1ncc2c3ccccc3n(Cc3ccccc3F)c2c1=O	-6%	-22%	-5%[59 µM]	.	19%
COc1cccc(CNC(=O)Cn2c(=O)n3nc(-c4cccc(C)c4)nc3c3ccccc32)c1	-1%	-4%	6%[59 µM]	.	20%
COc1cc(C2CC(=O)Nc3c2c(=O)[nH]c2ncnn32)ccc1O (stereo not given)	-15%	-6%	?	.	25%
COc1ccc(OC)c(CCNC(=O)CCc2cn(C)c3ccccc23)c1	?	?	71µM*	.	10%
CCCCN(CC)CCOc1cccc2ccccc12	.	.	39%[59 µM]	.	.
